Several values for one entry are separate records, joined by “and”; a condition that tells them apart may be missing. Equal values may be shown once. About 2,000 (36%) of roughly 5,500 compounds were called active. About 18% were inconclusive and are not listed. Cut-off read from the data, not from the text of the source: active = normalized growth mostly below about 0.91 (no sharp cut-off); inconclusive = no clear call, values can overlap the other calls; inactive = mostly above about 0.92. Some of the results follow.
Assay: chemical genetic growth profiling, strain panel (AID 1159580);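 note: tested at 20 µM; growth read once vehicle control cultures reached saturation at 30 °C; 1 = growth at the plate median or of vehicle wells; lower values mean less growth of the strain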
Conditions: S. cerevisiae deletion strains, growth OD

Measured: normalized growth

COc1cc(Cc2cnc(N)nc2N)cc(OC)c1OC
inactive: locus YAL013W, strain DEP1, stronger effect = lower value 1 and 1.03 | locus YAL021C, strain ccr4, stronger effect = lower value 1.02 | locus YAL026C, strain drs2, stronger effect = lower value 1.01 | locus YAL030W, strain snc1, stronger effect = lower value 1.01 | locus YAL040C, strain CLN3, stronger effect = lower value 0.987 | locus YBL061C, strain skt5, stronger effect = lower value 1.01 | locus YBR009C, strain hhf1, stronger effect = lower value 1.01 | locus YBR021W, strain FUR4, stronger effect = lower value 0.977 | locus YBR023C, strain chs3, stronger effect = lower value 1.01 | locus YBR171W, strain sec66, stronger effect = lower value 1.02 | locus YBR229C, strain ROT2, stronger effect = lower value 0.998 | locus YBR231C, strain swc5, stronger effect = lower value 1.01 | locus YBR279W, strain paf1, stronger effect = lower value 1.02 | locus YCL011C, strain gbp2, stronger effect = lower value 1.02 | locus YCL016C, strain dcc1, stronger effect = lower value 1.02 | locus YCL029C, strain bik1, stronger effect = lower value 0.982 | locus YCL061C, strain MRC1 (second series), stronger effect = lower value 0.992 | locus YCL069W, strain vba3, stronger effect = lower value 1.02 | locus YCR088W, strain abp1, stronger effect = lower value 1.02 | locus YDL005C, strain med2, stronger effect = lower value 1.02 | locus YDL035C, strain GPR1, stronger effect = lower value 1.03 | locus YDL040C, strain nat1, stronger effect = lower value 1.01 | locus YDL074C, strain BRE1, stronger effect = lower value 0.993 | locus YDL101C, strain DUN1, stronger effect = lower value 0.99 | locus YDL134C, strain PPH21, stronger effect = lower value 0.986 | locus YDL185W, strain tfp1, stronger effect = lower value 0.987 | locus YDL192W, strain arf1, stronger effect = lower value 0.99 | locus YDR001C, strain nth1, stronger effect = lower value 1.01 | locus YDR069C, strain doa4, stronger effect = lower value 1.03 | locus YDR101C, strain arx1, stronger effect = lower value 0.986 | locus YDR137W, strain rgp1, stronger effect = lower value 1.02 | locus YDR150W, strain NUM1, stronger effect = lower value 1 | locus YDR159W, strain sac3, stronger effect = lower value 0.977 | locus YDR162C, strain NBP2, stronger effect = lower value 1 | locus YDR195W, strain ref2 1 | locus YDR297W, strain sur2, stronger effect = lower value 1.01 | locus YDR318W, strain mcm21, stronger effect = lower value 0.99 | locus YDR334W, strain swr1, stronger effect = lower value 1.02 | locus YDR335W, strain msn5, stronger effect = lower value 1.02 | locus YDR363W, strain ESC2, stronger effect = lower value 0.991 | locus YDR388W, stronger effect = lower value 0.987 | locus YDR392W, strain spt3, stronger effect = lower value 0.984 | locus YDR502C, strain sam2, stronger effect = lower value 0.998 | locus YEL003W, strain gim4, stronger effect = lower value 1.02 | locus YEL037C, strain rad23, stronger effect = lower value 1.01 | locus YEL061C, strain CIN8 (second series), stronger effect = lower value 1.01 | locus YEL061C, strain CIN8, stronger effect = lower value 0.997 | locus YER002W, strain NOP16, stronger effect = lower value 0.968 | locus YER015W, strain faa2, stronger effect = lower value 1.02 | locus YER016W, strain bim1, stronger effect = lower value 1.01 | locus YER110C, stronger effect = lower value 0.988 | locus YER111C, strain swi4, stronger effect = lower value 1.03 | locus YER155C, strain BEM2 (second series), stronger effect = lower value 0.991 | locus YER155C, strain BEM2, stronger effect = lower value 0.989 | locus YER167W, strain BCK2, stronger effect = lower value 1.01 | locus YFR010W, strain ubp6, stronger effect = lower value 1.01 | locus YGL078C, strain dbp3, stronger effect = lower value 0.992 | locus YGL086W, strain mad1, stronger effect = lower value 1.01 | locus YGL167C, strain pmr1, stronger effect = lower value 1.02 | locus YGL173C, strain kem1, stronger effect = lower value 1.02 | locus YGL227W, strain vid30, stronger effect = lower value 1.01 | locus YGL240W, strain doc1, stronger effect = lower value 1.01 | locus YGL248W, strain PDE1, stronger effect = lower value 1 | locus YGL253W, strain hxk2, stronger effect = lower value 1.01 | locus YGR078C, strain PAC10, stronger effect = lower value 1.01 | locus YGR135W, strain pre9, stronger effect = lower value 0.985 | locus YGR229C, strain SMI1, stronger effect = lower value 1.04 | locus YGR252W, strain gcn5, stronger effect = lower value 1.07 | locus YHR013C, strain ard1, stronger effect = lower value 1.01 | locus YHR027C, strain rpn1, stronger effect = lower value 1.01 | locus YHR030C, strain SLT2, stronger effect = lower value 0.999 and 0.966 | locus YHR079C, strain IRE1 (second series), stronger effect = lower value 0.988 | locus YHR079C, strain IRE1, stronger effect = lower value 0.979 | locus YHR094C, strain hxt1, stronger effect = lower value 0.993 | locus YHR129C, strain ARP1, stronger effect = lower value 0.991 | locus YHR142W, strain chs7, stronger effect = lower value 1.03 | locus YHR200W, strain rpn10, stronger effect = lower value 0.989 | locus YIL066C, strain RNR3, stronger effect = lower value 1 | locus YIL073C, strain SPO22, stronger effect = lower value 0.995 | locus YIL125W, strain kgd1, stronger effect = lower value 1 | locus YIR030C, strain dcg1, stronger effect = lower value 0.991 | locus YJL092W, strain hpr5, stronger effect = lower value 1 | locus YJL095W, strain BCK1 (second series), stronger effect = lower value 1.01 | locus YJL095W, strain BCK1, stronger effect = lower value 0.988 and 0.98 | locus YJL115W, strain asf1, stronger effect = lower value 1.02 | locus YJL129C, strain trk1, stronger effect = lower value 1.01 | locus YJL134W, strain LCB3, stronger effect = lower value 0.999 | locus YJL154C, strain vps35, stronger effect = lower value 1.03 | locus YJL164C, strain tpk1, stronger effect = lower value 1.01 | locus YJL166W, strain qcr8, stronger effect = lower value 0.993 | locus YJL168C, strain set2, stronger effect = lower value 0.993 | locus YJL187C, strain SWE1 (second series), stronger effect = lower value 0.993 | locus YJL187C, strain SWE1, stronger effect = lower value 1.02 | locus YJR043C, strain POL32, stronger effect = lower value 1 | locus YJR066W, strain TOR1, stronger effect = lower value 0.929
